Records with an inconclusive call do not appear. Unmarked numbers belong to inactive results. Active and inactive are the calls of the source. Unless noted, the call rests on the fitted dose curve; in most records, active means well fitted inhibition curve with a large enough effect; inconclusive means small, poorly fitted or top-dose-only effect; inactive means no such curve, though single readings can be large or run the other way.
Tested on: not listed separately
Test: S16 Schwann cell PMP22 intronic element firefly luciferase assay (AID 624032); further: nearly all actives have a fitted effect of over 30% in size; further: potency means the concentration at half of the fitted maximal effect;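 on activity change, negative = inhibition: plate controls were DMSO for no effect and PTC124 positive control mean for full effect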
Conditions: S16 rat Schwann cells, PMP22 element FLuc, 24 h; series mostly up to 57.5 µM; activity change, negative = inhibition: at the top concentration
Procedure, shortened: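 Rat S16 Schwann cells stably carrying firefly luciferase driven by a PMP22 intronic element, in 10% FBS, treated 24 h at 37 C. ONE-Glo luminescence normalized to PTC124 control and DMSO (0%); curves classed by r2, magnitude and activity.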

Row | SMILES | Potency | activity change, negative = inhibition
1 | Oc1c(I)cc(I)c2cccnc12 | 8.09 µM (active) | 
2 | CC(=O)OCC(=O)NCCCOc1cccc(CN2CCCCC2)c1 |  | -2.25%
3 | CC(Cc1cccc(C(F)(F)F)c1)NCCOC(=O)c1ccccc1 (stereo unspecified) |  | 0.315%
4 | NCCc1ccn[nH]1 |  | -7.77% [at 25.7 µM]
5 | c1ccc(CNCCNCc2ccccc2)cc1 |  | 3.05%
6 | CC(=O)Oc1ccc(C(=C2CCCCC2)c2ccc(OC(C)=O)cc2)cc1 |  | 3.75%
7 | CCCCOc1cc(C(=O)NCCN(CC)CC)c2ccccc2n1 |  | 1.11% [at 25.7 µM]
8 | CCN(CC)CCOC(=O)C(c1ccccc1)C1CCCCC1 (stereo unspecified) |  | 26.4%
9 | CN(C)CCCOc1nn(Cc2ccccc2)c2ccccc12 |  | -3.99% [at 25.7 µM]
10 | OCc1ccccc1O |  | 0.719%
11 | CCC(=O)c1c(O)cc(O)cc1O |  | -3.37%
12 | N[C@H](CO)C(=O)O |  | -3.91%
13 | Nc1ccc(C(=O)Nc2ccccc2N)cc1 |  | -22.9%
14 | CN1C2CCC1CC(OC(=O)c1c[nH]c3ccccc13)C2 (stereo unspecified) |  | -11.8%
15 | CCCCC(CC)CN=C(N)NC(N)=NCCCCCCN=C(N)NC(N)=NCC(CC)CCCC (stereo unspecified) | 25.6 µM (active) | 
16 | C[C@]12CCC(=O)C=C1CC[C@H]1[C@@H]3CC[C@](O)(C(=O)CO)[C@@]3(C)C[C@H](O)[C@@]12F |  | 27.3%
17 | CC1(C)CCC(NC(=O)[C@@H](N)CCC(=O)O)CC1 |  | 23.4%
18 | CN=C(NC#N)NCCSCc1csc(N=C(N)N)n1 |  | 8.52%
19 | Cc1ccc(O)c2ncccc12 |  | -39.9%

Row | SMILES | Potency | activity change, negative = inhibition
20 | O=C(O)CNC(=O)c1ccccc1 |  | -3.2%
21 | Cc1cccn2c(=O)c(-c3nnn[nH]3)cnc12 |  | -8.15%
22 | CC(C)(C(=O)c1cccnc1)c1cccnc1 |  | -19.1% [at 25.7 µM]
23 | CNCCC=C1c2ccccc2CCc2ccccc21 | 11.4 µM (active) | 
24 | O=c1c(-c2ccccc2)c1-c1ccccc1 | 3.22 µM (active) | 
25 | c1ccc(OCc2ccc(CCCN3CCOCC3)cc2)cc1 |  | 5.62%
26 | C[C@@H]1C[C@H]2[C@@H]3CCC4=CC(=O)C=C[C@]4(C)[C@@]3(F)[C@@H](O)C[C@]2(C)[C@H]1C(=O)CO |  | -7.19%
27 | C[C@@H](CN(C)C)CN1c2ccccc2Sc2ccccc21 |  | 0.855% [at 25.7 µM]
28 | Cc1c(F)c(N2CCNC(C)C2)cc2c1c(=O)c(C(=O)O)cn2C1CC1 (stereo unspecified) |  | 1.56%
29 | NC(CS)C(=O)O (stereo unspecified) |  | 14.3%
30 | CN1CCN(CCCN2c3ccccc3Sc3ccc(S(=O)(=O)N(C)C)cc32)CC1 |  | -9.79% [at 25.7 µM]
31 | COc1cc(OC)cc(OC)c1 |  | -6.33%
32 | Cc1ccnc(NS(=O)(=O)c2ccc(N)cc2)n1 |  | -12% [at 25.7 µM]
33 | CC[N+](CC)(CCNC(=O)C(=O)NCC[N+](CC)(CC)Cc1ccccc1Cl)Cc1ccccc1Cl |  | 1.9%
34 | CCN(CC)C(=O)/C(C#N)=C/c1cc(O)c(O)c([N+](=O)[O-])c1 |  | -8.94%
35 | CCCCCCCCCCCCCCCCOP(=O)([O-])OCC[N+](C)(C)C |  | -21.8%
36 | O=C(COc1ccc(Cl)cc1)N1CCN(Cc2ccc3c(c2)OCO3)CC1 |  | 1.77%
37 | NC(=O)C(=O)N/N=C/c1ccc([N+](=O)[O-])o1 | 32.2 µM (active) | 
38 | CCCn1c(=O)[nH]c(=O)c2[nH]cnc21 |  | -22.9%

Tested on: not listed separately
Test: S16 Schwann cell PMP22 intronic element beta-lactamase assay (AID 624044; calls by dose curve;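 further: 0% = DMSO and -100% = potassium clavulanate positive control; nearly all actives have a fitted effect of over 15% in size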)
Conditions: S16 rat Schwann cells, PMP22 element beta-lactamase FRET, 24 h; ratio activity, negative = inhibition: at 38.3 µM (top of the series)
Procedure, shortened: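 Beta-lactamase reporter under a PMP22 intronic regulatory element in stable S16 rat Schwann cells; 24 h compound exposure. 460 nm blue signal normalized between DMSO (0%) and potassium clavulanate, with 535 nm FRET tracking viability; curves classed by r2 and response.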

Row | SMILES | ratio activity, negative = inhibition
39 | CC(=O)Oc1ccc(C(=C2CCCCC2)c2ccc(OC(C)=O)cc2)cc1 | 6.78%
40 | CN(C)CCCOc1nn(Cc2ccccc2)c2ccccc12 | 2.95% [at 17.1 µM]
41 | CCC(=O)c1c(O)cc(O)cc1O | -0.944%
42 | CN1CCC(=C2c3ccccc3Sc3ccccc32)CC1 | -5.41%
43 | CCCCC(CC)CN=C(N)NC(N)=NCCCCCCN=C(N)NC(N)=NCC(CC)CCCC (stereo unspecified) | -17.3%
44 | CN=C(NC#N)NCCSCc1csc(N=C(N)N)n1 | 0.697%
45 | CC(C)(C(=O)c1cccnc1)c1cccnc1 | -2.52% [at 17.1 µM]
46 | c1ccc(OCc2ccc(CCCN3CCOCC3)cc2)cc1 | -13.6%
47 | C[C@@H](CN(C)C)CN1c2ccccc2Sc2ccccc21 | -0.059% [at 17.1 µM]
48 | NC(CS)C(=O)O (stereo unspecified) | 1.96%
49 | CN1CCN(CCCN2c3ccccc3Sc3ccc(S(=O)(=O)N(C)C)cc32)CC1 | -15% [at 17.1 µM]
50 | CCCCCCCCCCCCCCCCOP(=O)([O-])OCC[N+](C)(C)C | -11%
51 | NC(=O)C(=O)N/N=C/c1ccc([N+](=O)[O-])o1 | -0.651%

Target: Glutaminase kidney isoform, mitochondrial (Homo sapiens) (UniProt O94925)
Test: qHTS for Inhibitors of Glutaminase (GLS): LOPAC Validation (AID 624146);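 further: glutamate product detected by oxidase and peroxidase coupled Amplex red fluorescence gain; on the % scale 0 is the no-effect control and ±100 the full control effect; nearly all actives have a fitted effect of over 60% in size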
Conditions: glutaminase enzyme activity inhibition; series mostly up to 46.1 µM; activity change, negative = inhibition: at the top concentration
Procedure, shortened: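 Read-out is an Amplex red fluorescence increase coupled through glutamate oxidase and HRP, measured before and after 30 min room-temperature incubation. hKGA is in 45 mM KH2PO4 (pH 8.2) with 0.02% Tween-20; glutamine added as 1mM solution.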

Sequence of Glutaminase kidney isoform, mitochondrial (Homo sapiens) (O94925 whole entry, looked up, canonical isoform): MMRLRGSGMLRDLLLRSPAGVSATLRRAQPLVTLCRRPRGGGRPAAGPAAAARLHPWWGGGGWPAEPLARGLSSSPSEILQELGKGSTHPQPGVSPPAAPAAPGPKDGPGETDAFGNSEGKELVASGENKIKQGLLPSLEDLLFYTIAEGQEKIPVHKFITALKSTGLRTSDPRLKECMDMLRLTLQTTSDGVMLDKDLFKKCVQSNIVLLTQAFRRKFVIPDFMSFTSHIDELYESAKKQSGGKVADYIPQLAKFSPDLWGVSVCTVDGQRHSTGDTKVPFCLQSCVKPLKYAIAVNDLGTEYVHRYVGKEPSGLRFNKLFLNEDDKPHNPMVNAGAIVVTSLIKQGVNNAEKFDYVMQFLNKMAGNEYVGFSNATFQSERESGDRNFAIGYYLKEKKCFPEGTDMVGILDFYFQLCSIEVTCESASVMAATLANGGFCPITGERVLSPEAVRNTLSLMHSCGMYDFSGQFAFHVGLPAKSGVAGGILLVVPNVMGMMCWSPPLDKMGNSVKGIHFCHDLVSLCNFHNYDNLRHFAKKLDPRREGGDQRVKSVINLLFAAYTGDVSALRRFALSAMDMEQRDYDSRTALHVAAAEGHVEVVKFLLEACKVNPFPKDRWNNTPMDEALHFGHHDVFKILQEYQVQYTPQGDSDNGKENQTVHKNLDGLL

Row | SMILES | activity change, negative = inhibition
52 | N[C@H](CO)C(=O)O | 0.686%
53 | CN1C2CCC1CC(OC(=O)c1c[nH]c3ccccc13)C2 (stereo unspecified) | -12%
54 | CC1(C)CCC(NC(=O)[C@@H](N)CCC(=O)O)CC1 | -11.5%
55 | CNCCC=C1c2ccccc2CCc2ccccc21 | 2.29%
56 | CCCn1c(=O)[nH]c(=O)c2[nH]cnc21 | 436%

From PubChem BioAssay (NCATS)
